The source made the active and inactive calls. How the source made its calls: active means hit-call score of the fitted dose curve at least 0.9, where 1 is the maximum; inactive means score below 0.9.
Columns and labels:
[1] = ATG_M_32_CIS: Attagene CIS-FACTORIAL HepG2 Assay for M32 Transcription Factor (Internal Marker) (AID 2282949); settings: HepG2 Attagene cis-factorial M32 reporter, mRNA; actives raise or lower the signal;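 further: background control marker of the multiplexed CIS panel rather than a real target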
Procedure, shortened: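 Using DMSO as baseline, bidirectional curve fits were applied to reporter mRNA signals. These came from transiently transfected HepG2 cells exposed for 24 h, with RNA analysed by RT-PCR, FAM primer extension, HpaI digestion and CE.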

[2] = ATG_M_06_CIS: Attagene CIS-FACTORIAL HepG2 Assay for M06 Transcription Factor (Internal Marker) (AID 2282950); settings: HepG2 Attagene CIS-FACTORIAL M06 internal marker reporter; actives raise or lower the signal
Procedure, shortened: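 Read-out is fluorescence of labelled reporter cDNA fragments resolved by capillary electrophoresis after RT-PCR. Cells: HepG2 carrying transfected cis-promoter reporter units, treated 24 h. Gain or loss of signal fitted relative to DMSO.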

[3] = biological target: Hypoxia-inducible factor 1-alpha (Homo sapiens) (UniProt Q16665); assay: ATG_HIF1a_CIS: Attagene CIS-FACTORIAL HepG2 Assay for human Hypoxia Inducible Factor 1 (HIF1A) (AID 2282951); settings: HepG2 Attagene cis-factorial HIF1a reporter transcription; actives raise or lower the signal
Procedure, shortened: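 In this multiplexed cell assay, HepG2 cells bearing transfected cis reporters are dosed for 24 h and reporter mRNA is read by RT-PCR plus capillary electrophoresis; signal increases and decreases are both scored against DMSO.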

[4] = biological target: Hepatocyte nuclear factor 6 (Homo sapiens) (UniProt Q9UBC0); assay: ATG_HNF6_CIS: Attagene CIS-FACTORIAL HepG2 Assay for human Hepatocyte Nuclear Factor 6 (HNF6) (AID 2282952); settings: HepG2 Attagene cis-factorial HNF6 reporter transcription; actives raise or lower the signal
Procedure, shortened: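 Endogenous transcription factor activity in human HepG2 liver cells was captured through cis-regulated reporter constructs. After 24 h treatment, reporter mRNA was measured by RT-PCR with capillary electrophoresis, and activity was fitted in both directions relative to DMSO.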

[5] = biological target: Heat shock factor protein 1 (Homo sapiens) (UniProt Q00613); assay: ATG_HSE_CIS: Attagene CIS-FACTORIAL HepG2 Assay for human Heat Shock Transcription Factor 1 (HSE) (AID 2282953); settings: HepG2 HSE cis-reporter, Attagene RNA transcription; actives raise or lower the signal
Procedure, shortened: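 HepG2, transient MRTU transfection, cis-promoter reporters (endogenous TF activity). 24 h compound. RNA → oligo(dT) RT → PCR → 6-FAM primer extension → HpaI cut → CE. Bidirectional fit vs DMSO.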

[6] = ATG_MRE_CIS: Attagene CIS-FACTORIAL HepG2 Assay for human Metal Responsive Element (MRE) (AID 2282954); settings: HepG2 MRE cis-reporter transcription, Attagene multiplex; actives raise or lower the signal
Procedure, shortened: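 Multiplexed cis-reporter assay in human HepG2 liver cells, 24 h incubation with test chemical. Reporter transcripts measured by RT-PCR and capillary electrophoresis; values from bidirectional curve fitting versus DMSO.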

[7] = ATG_PBREM_CIS: Attagene CIS-FACTORIAL HepG2 Assay for human Phenobarbital-responsive Enhancer Module (PBREM) (AID 2282955); settings: HepG2 PBREM cis-reporter, Attagene multiplexed transcription; actives raise or lower the signal
Procedure, shortened: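 After a 24 h incubation with test chemical, transfected HepG2 cells yield total RNA; reporter-specific RT-PCR products are fluorescently labelled, HpaI-digested and resolved by capillary electrophoresis against ROX size standards.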

[8] = biological target: Paired box protein Pax-6 (Homo sapiens) (UniProt P26367); assay: ATG_Pax6_CIS: Attagene CIS-FACTORIAL HepG2 Assay for human Paired Box 6 (PAX6) (AID 2282956); settings: HepG2 CIS-FACTORIAL PAX6 reporter transcription, RNA readout; actives raise or lower the signal
Procedure, shortened: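 DMSO-referenced bidirectional fits of reporter mRNA fluorescence; HepG2 with transient cis-promoter MRTUs, 24 h post-dose, RT-PCR plus capillary electrophoresis detection.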

[9] = ATG_PXRE_CIS: Attagene CIS-FACTORIAL HepG2 Assay for human Pregnane X Receptor Element (PXRE) (AID 2282957); settings: HepG2 Attagene CIS-FACTORIAL PXRE reporter, mRNA; actives raise or lower the signal
Procedure, shortened: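 Endogenous transcription factor activity in HepG2 was gauged through induction of reporter mRNA driven by a cis-regulating promoter element, sampled 24 h post-treatment. Activity was fitted in both directions against DMSO negative control.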

[10] = ATG_PPRE_CIS: Attagene CIS-FACTORIAL HepG2 Assay for human Peroxisome Proliferator-activated Response Element (PPRE) (AID 2282958); settings: HepG2 PPRE cis-element reporter, Attagene transcription factor profiling; actives raise or lower the signal
Procedure, shortened: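 Multiplexed reporter transcription units under cis-regulatory promoters were transfected into HepG2 cells to capture endogenous factor activity. A 24 h incubation preceded RNA isolation and fluorescent RT-PCR fragment analysis.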

[11] = ATG_RORE_CIS: Attagene CIS-FACTORIAL HepG2 Assay for human RAR-related Orphan Receptor Element (RORE) (AID 2282959); settings: HepG2 Attagene cis-factorial RORE reporter, mRNA; actives raise or lower the signal
Procedure, shortened: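 Fluorescence intensity of reporter-specific cDNA fragments, separated by capillary electrophoresis, gives the signal. Source: HepG2 liver cells transiently transfected with cis-element reporters and exposed 24 h; DMSO-normalized bidirectional fit.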

[12] = ATG_Sox_CIS: Attagene CIS-FACTORIAL HepG2 Assay for human SRY-box transcription factor (SOX) (AID 2282960); settings: HepG2 Attagene cis-factorial SOX reporter, mRNA; actives raise or lower the signal
Procedure, shortened: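 After 24 h of chemical treatment, transfected HepG2 reporter cells are lysed for total RNA. Transcript levels come from RT-PCR with labelled primer extension and capillary electrophoresis, analysed bidirectionally versus DMSO.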

[13] = biological target: Transcription factor Sp1 (Homo sapiens) (UniProt P08047); assay: ATG_Sp1_CIS: Attagene CIS-FACTORIAL HepG2 Assay for human Specificity Protein 1 (Sp1) (AID 2282961); settings: HepG2 Sp1 cis-reporter transcription, actives raise or lower the signal
Procedure, shortened: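 Sp1-driven reporter mRNA, read as capillary electrophoresis fluorescence after RT-PCR, in transiently transfected HepG2 cells dosed for 24 h; signal change in either direction relative to DMSO.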

[14] = ATG_SREBP_CIS: Attagene CIS-FACTORIAL HepG2 Assay for human Sterol Regulatory Element Binding (SREBP) (AID 2282962); settings: HepG2 Attagene cis-factorial SREBP reporter, mRNA; actives raise or lower the signal
Procedure, shortened: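 In this cis-format assay, HepG2 liver cells express reporters controlled by promoter elements responsive to native transcription factors. Exposure lasts 24 h; reporter mRNA fluorescence from capillary electrophoresis gives the signal, fitted bidirectionally against DMSO.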

[15] = biological target: Signal transducer and activator of transcription 3 (Homo sapiens) (UniProt P40763); assay: ATG_STAT3_CIS: Attagene CIS-FACTORIAL HepG2 Assay for human Signal Transducer and Activator of Transcription 3 (STAT3) (AID 2282963); settings: HepG2, Attagene cis-factorial STAT3 reporter transcription; actives raise or lower the signal
Procedure, shortened: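 Cis-factorial format: endogenous transcription factors in HepG2 drive transfected reporter units. After 24 h treatment, reporter RNA was reverse-transcribed, amplified, FAM-labelled and HpaI-digested before CE analysis; activity scored in both directions against DMSO.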

[16] = ATG_TA_CIS: Attagene CIS-FACTORIAL HepG2 Assay for human TA Basal Promoter (AID 2282964); settings: HepG2 Attagene CIS-factorial TA basal promoter reporter; actives raise or lower the signal
Procedure, shortened: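 Read-out: fluorescent reporter-transcript fragments resolved by capillary electrophoresis after RT-PCR and HpaI digestion. Source: HepG2 cells carrying transiently transfected multi-reporter cis constructs, treated 24 h. Endpoint fitted bidirectionally relative to DMSO.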

[17] = ATG_TCF_b_cat_CIS: Attagene CIS-FACTORIAL HepG2 Assay for human T-Cell-Factor with beta-catenin (TCF/b-cat) (AID 2282965); settings: HepG2 TCF/beta-catenin cis-reporter transcription, actives raise or lower the signal
Procedure, shortened: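 Measured: reporter mRNA in HepG2 transiently transfected with cis-promoter reporter units, 24 h after chemical addition. Fitting was bidirectional, DMSO as negative control.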

[18] = ATG_TAL_CIS: Attagene CIS-FACTORIAL HepG2 Assay for human TAL Basal Promoter (AID 2282966); settings: HepG2 Attagene cis-factorial TAL promoter reporter; actives raise or lower the signal;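 further: background control endpoint measuring basal TAL promoter reporter mRNA not a specific factor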
Procedure, shortened: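 Endogenous transcription-factor activity is sensed in HepG2 cells through transfected cis-promoter reporter constructs. After 24 h dosing, reporter transcripts are quantified by RT-PCR and capillary electrophoresis. Gain or loss of signal is fitted relative to DMSO.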

[19] = ATG_VDRE_CIS: Attagene CIS-FACTORIAL HepG2 Assay for human Vitamin D Receptor Element (VDRE) (AID 2282968); settings: HepG2 VDRE cis-reporter transcription, actives raise or lower the signal
Procedure, shortened: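 Measures endogenous factor activity through cis-element-driven reporter transcripts in transiently transfected HepG2. Cells are treated 24 h; reporter mRNA is quantified by RT-PCR and capillary electrophoresis; fitting is bidirectional.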

[20] = ATG_TGFb_CIS: Attagene CIS-FACTORIAL HepG2 Assay for human Transforming Growth Factor (TGF) (AID 2282967); settings: HepG2 Attagene CIS TGFb reporter, mRNA transcription; actives raise or lower the signal
Procedure, shortened: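 Transient MRTU transfection of HepG2 (FuGene 6). Dose 24 h. TriZol RNA, oligo(dT) RT, PCR, 6-FAM primer extension, HpaI cut, CE. Bidirectional fit, DMSO = baseline.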

Measured: AC50

Hepatocyte nuclear factor 6 (Homo sapiens), sequence (Q9UBC0 whole entry, looked up): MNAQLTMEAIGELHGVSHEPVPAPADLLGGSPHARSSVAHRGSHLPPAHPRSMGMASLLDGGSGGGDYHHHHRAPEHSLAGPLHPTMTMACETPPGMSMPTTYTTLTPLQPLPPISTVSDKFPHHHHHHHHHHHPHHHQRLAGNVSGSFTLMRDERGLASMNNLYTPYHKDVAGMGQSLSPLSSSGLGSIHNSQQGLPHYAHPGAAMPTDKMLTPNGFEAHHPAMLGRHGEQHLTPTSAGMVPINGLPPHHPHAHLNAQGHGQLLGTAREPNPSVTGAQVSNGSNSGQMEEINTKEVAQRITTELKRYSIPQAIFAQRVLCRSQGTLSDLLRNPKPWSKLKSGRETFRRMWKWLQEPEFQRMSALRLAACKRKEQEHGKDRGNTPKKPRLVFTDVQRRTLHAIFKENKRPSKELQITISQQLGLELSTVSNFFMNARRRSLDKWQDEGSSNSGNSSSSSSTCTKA
Heat shock factor protein 1 (Homo sapiens), sequence (Q00613 whole entry, looked up): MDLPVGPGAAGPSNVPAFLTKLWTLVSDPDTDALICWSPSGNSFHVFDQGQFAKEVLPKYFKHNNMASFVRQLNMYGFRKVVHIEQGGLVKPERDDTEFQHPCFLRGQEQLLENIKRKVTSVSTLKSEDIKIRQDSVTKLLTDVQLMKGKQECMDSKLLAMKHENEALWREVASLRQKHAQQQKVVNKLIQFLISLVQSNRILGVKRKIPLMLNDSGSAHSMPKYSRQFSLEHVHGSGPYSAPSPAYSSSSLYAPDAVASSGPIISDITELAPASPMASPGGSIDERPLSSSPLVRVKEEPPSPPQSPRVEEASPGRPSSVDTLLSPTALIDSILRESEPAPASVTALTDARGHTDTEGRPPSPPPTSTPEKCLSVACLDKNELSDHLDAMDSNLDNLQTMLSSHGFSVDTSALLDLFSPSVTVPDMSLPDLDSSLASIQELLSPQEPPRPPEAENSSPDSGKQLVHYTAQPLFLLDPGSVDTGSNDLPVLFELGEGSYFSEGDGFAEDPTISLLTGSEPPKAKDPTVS
Paired box protein Pax-6 (Homo sapiens), sequence (P26367 whole entry, looked up): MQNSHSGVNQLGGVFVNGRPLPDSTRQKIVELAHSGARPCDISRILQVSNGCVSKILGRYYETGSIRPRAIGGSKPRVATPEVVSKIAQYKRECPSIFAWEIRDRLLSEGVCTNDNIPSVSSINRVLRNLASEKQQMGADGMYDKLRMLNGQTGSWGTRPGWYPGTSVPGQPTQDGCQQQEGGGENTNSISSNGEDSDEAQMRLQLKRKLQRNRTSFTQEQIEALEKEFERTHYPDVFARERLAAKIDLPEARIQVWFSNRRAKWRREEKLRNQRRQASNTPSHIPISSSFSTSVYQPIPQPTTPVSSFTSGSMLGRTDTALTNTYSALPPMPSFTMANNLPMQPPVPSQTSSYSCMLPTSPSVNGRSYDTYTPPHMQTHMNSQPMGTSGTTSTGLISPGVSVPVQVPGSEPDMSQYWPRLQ
Hypoxia-inducible factor 1-alpha (Homo sapiens), sequence (Q16665 whole entry, looked up): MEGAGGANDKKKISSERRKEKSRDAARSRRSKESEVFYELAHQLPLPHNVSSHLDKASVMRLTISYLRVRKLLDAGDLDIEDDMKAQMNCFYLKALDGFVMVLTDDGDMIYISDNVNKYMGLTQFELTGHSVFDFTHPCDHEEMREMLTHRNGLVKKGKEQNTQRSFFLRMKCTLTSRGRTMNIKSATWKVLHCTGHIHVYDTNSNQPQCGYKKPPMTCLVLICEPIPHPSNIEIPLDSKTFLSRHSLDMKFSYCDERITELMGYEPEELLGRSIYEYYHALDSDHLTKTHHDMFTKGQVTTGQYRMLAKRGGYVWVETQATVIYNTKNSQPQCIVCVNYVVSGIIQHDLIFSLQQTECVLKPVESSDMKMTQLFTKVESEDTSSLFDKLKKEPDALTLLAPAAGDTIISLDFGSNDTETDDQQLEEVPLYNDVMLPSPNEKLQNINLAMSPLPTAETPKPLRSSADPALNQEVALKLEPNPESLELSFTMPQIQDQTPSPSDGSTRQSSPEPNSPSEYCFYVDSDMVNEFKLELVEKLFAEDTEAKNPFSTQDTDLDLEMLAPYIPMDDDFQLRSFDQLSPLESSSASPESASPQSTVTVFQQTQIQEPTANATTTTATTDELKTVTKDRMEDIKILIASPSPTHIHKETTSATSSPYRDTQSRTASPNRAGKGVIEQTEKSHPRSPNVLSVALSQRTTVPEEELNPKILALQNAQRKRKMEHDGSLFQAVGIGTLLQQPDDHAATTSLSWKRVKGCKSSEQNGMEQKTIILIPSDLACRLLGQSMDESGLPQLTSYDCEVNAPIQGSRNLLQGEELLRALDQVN
Signal transducer and activator of transcription 3 (Homo sapiens), sequence (P40763 whole entry, looked up): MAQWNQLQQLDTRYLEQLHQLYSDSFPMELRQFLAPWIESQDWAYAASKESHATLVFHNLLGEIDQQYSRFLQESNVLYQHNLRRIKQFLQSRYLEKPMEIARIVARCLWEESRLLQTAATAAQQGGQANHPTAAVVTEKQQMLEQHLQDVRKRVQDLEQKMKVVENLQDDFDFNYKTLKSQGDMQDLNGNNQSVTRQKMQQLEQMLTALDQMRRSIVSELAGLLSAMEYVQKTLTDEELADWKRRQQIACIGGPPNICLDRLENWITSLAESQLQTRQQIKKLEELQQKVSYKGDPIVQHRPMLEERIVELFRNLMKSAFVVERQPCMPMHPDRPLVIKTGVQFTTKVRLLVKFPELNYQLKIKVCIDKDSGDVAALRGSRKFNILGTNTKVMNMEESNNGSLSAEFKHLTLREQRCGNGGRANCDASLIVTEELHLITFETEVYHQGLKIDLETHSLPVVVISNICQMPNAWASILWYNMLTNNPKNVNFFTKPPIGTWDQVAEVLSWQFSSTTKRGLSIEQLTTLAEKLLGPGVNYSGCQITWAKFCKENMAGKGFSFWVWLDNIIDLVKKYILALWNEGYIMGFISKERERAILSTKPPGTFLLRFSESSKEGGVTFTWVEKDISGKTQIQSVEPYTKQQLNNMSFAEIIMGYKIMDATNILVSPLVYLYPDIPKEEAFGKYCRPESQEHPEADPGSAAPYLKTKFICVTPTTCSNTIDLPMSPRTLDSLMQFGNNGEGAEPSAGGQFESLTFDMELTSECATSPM
Transcription factor Sp1 (Homo sapiens), sequence (P08047 whole entry, looked up): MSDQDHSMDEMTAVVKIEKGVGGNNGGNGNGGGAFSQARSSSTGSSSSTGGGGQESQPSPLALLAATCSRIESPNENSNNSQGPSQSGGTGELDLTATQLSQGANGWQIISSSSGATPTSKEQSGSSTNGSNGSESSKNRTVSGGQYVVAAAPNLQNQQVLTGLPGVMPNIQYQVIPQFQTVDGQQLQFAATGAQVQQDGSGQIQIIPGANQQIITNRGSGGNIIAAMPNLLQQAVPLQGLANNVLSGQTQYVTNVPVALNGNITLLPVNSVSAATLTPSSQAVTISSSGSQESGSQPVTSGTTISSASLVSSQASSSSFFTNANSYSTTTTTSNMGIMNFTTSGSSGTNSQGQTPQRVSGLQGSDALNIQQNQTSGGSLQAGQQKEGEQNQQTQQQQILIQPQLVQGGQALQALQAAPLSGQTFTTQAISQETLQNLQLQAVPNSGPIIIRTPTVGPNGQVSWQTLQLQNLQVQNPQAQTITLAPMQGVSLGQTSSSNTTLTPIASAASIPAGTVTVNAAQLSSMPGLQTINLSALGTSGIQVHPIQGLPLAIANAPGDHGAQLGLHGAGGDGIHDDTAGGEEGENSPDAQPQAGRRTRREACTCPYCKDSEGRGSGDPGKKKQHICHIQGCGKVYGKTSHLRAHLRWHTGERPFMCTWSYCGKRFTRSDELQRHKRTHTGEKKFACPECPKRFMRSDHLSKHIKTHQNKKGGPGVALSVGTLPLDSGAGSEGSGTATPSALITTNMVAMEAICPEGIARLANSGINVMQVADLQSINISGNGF

O=C(NC(=O)c1c(F)cccc1F)Nc1cc(Cl)c(Oc2ncc(C(F)(F)F)cc2Cl)c(Cl)c1
not listed: [20]
inactive: all other assays above

Cc1cc(Cl)ccc1O
not listed: [9] | [20]
inactive: all other assays above

O=C(CCl)NCO
active: [20] 0.765 µM
not listed: [17]
inactive: all other assays above

CCOc1ccc(N)cc1
active: [9] 46.6 µM
not listed: [10] | [17]
inactive: all other assays above

CCCSP(=S)(OCC)Oc1ccc(SC)cc1 (stereo not drawn)
active: [7] 2.14 µM | [9] 2.92 µM | [20] 100 µM | [19] 4.63 µM
not listed: [18]
inactive: all other assays above

O=C1c2ccccc2C(=O)C1C(=O)C(c1ccccc1)c1ccc(Cl)cc1 (stereo not drawn)
active: [2] 88.4 µM | [4] 61.5 µM | [5] 62.8 µM | [6] 17.8 µM | [7] 9.73 µM | [8] 8.23 µM | [9] 1.51 µM | [10] 3.53 µM | [11] 8.58 µM | [12] 7.35 µM | [13] 7.69 µM | [14] 9.14 µM | [15] 167 µM | [18] 161 µM | [19] 2.93 µM
inactive: [1] | [3] | [16]

Oc1cccc(-c2ccccc2)c1
active: [9] 27.2 µM | [13] 168 µM | [14] 64.2 µM | [19] 66.3 µM
not listed: [17]
inactive: all other assays above

ClCCCCl
not listed: [9] | [17] | [18] | [20]
inactive: all other assays above

CC(C)(C)c1ccccc1O
active: [1] 170 µM | [3] 182 µM | [4] 147 µM | [6] 149 µM | [8] 165 µM | [9] 23.9 µM | [11] 160 µM | [12] 100 µM | [14] 163 µM | [19] 129 µM
inactive: [2] | [5] | [7] | [10] | [13] | [15] | [16] | [18] | [20]

CN(N=O)C(N)=O
not listed: [10] | [17]
inactive: all other assays above

O=C(O)COc1ccc(Cl)cc1
not listed: [11]
inactive: all other assays above

C=CC(=O)OCC(COC(=O)C=C)(COC(=O)C=C)COC(=O)C=C
active: [5] 56.5 µM | [6] 8.5 µM | [8] 8.18 µM | [11] 8.19 µM | [13] 8.41 µM
not listed: [17] | [19]
inactive: all other assays above

Cc1ccc2nc3sc(=O)sc3nc2c1
active: [5] 12.3 µM | [8] 7.08 µM | [9] 6.36 µM | [12] 6.58 µM | [16] 43.9 µM | [19] 14.3 µM
not listed: [11]
inactive: all other assays above

O=[N+]([O-])c1ccc(Cl)c([N+](=O)[O-])c1
active: [5] 6.97 µM | [15] 5.93 µM | [20] 3.71 µM
not listed: [9]
inactive: all other assays above
